PubChem BioAssay AID624465 (National Center for Advancing Translational Sciences (NCATS), 2012)
Among all 360,000 compounds or so, about 300 (0.083%) were called active. The entries come from a sample that favours actives as a whole. Unmarked numbers belong to inactive results. Rule as the data show it: active = activation above about 40%; inconclusive = between about 15% and that limit; inactive = weaker than that.

Biological target: D(2) dopamine receptor (Homo sapiens) (UniProt P14416)
Assay: Beta-Arrestin HTS for Positive Allosteric Modulators of the Human D2 Dopamine Receptor: Agonists
Conditions: DiscoveRx PathHunter D2 beta-arrestin, luminescence, 90 min; active compounds read high; 100% = 57 uM dopamine signal
Excerpt: There is great interest in identifying small molecule ligands for G-protein coupled receptors (GPCRs) as nearly 50% of all FDA-approved drugs target these important receptor proteins. […] Amongst the dopamine receptors (DARs), the D2 is arguably one of the most validated drug targets in neurology and psychiatry. For instance, all receptor-based antiparkinsonian drugs primarily work via stimulating the D2 DAR, whereas all FDA-approved antipsychotic agents are antagonists of this receptor. The D2 DAR is also therapeutically targeted in other disorders such as restless legs syndrome, tardive dyskinesia, Tourette's syndrome, and hyperprolactinemia.
To this end, a miniaturized qHTS screen was developed to be screened against the Molecular Libraries Small Molecule Repository (MLSMR). This assay seeks to identify agonists against the D2 DAR.
NIH Molecular Libraries Probe Production Network [MLPCN]
NIH Chemical Genomics Center [NCGC]
PI Name: David Sibley, National Institutes of Neurological Disorders and Stroke
DiscoveRx D2 cells were thawed from frozen stock and seeded at 2,100 cells/ 3 uL/well media (DiscoveRx Plating Reagent 2) with MultiDrop Combi dispenser (Thermo Scientific, Logan, UT) onto white tissue culture treated 1536-well Aurora plates (Brooks Automation, Chelmsford, MA) and allowed to attach overnight at 37 deg C, 5% CO2. Next, 23 nL/well of compound solutions in DMSO were added with a pintool transfer (Kalypsis, San Diego, CA). As the positive control, 1 uL/well dopamine (EC100, 57 uM final concentration) diluted in buffer (HBSS + 10 mM HEPES + SMB + 0.1% Tween-20) was dispensed to 1 column of each plate. The rest of the plate was dispensed with buffer only, 1 uL/well as well. The cells were stimulated by compounds or dopamine control for 90 minutes at 37 deg C, 5% CO2, after which 1.5 ul/well of DiscoveRx detection reagent was added with BioRAPTR FRD dispenser. The detection reagent was prepared by mixing of Galacton Star Substrate, Emerald II solution and PathHunter buffer (supplied by the assay kit) together at 1:5:19 proportion accordingly just prior to dispensing. The plates were incubated at ambient temperature for 1 hour and then the luminescent signal was read on ViewLux plate reader (PerkinElmer, Waltham, MA).

Chain of D(2) dopamine receptor (Homo sapiens) (P14416 whole entry, looked up): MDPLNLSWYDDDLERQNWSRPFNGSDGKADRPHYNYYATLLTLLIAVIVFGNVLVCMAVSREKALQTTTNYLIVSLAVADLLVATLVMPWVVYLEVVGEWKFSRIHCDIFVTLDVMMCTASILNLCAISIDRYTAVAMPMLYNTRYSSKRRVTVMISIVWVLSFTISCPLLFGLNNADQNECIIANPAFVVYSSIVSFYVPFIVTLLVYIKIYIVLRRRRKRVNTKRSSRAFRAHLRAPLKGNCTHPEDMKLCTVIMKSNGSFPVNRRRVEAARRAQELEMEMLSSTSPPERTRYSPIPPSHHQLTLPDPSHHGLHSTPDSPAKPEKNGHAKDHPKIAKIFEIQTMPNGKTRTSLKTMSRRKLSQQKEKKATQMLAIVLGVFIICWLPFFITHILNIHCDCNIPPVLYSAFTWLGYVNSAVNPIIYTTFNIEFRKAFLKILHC

SMILES | activation
CCCC(=O)N1c2ccc(-c3csc(N)n3)cc2CC1C (configuration not stated) | 2.86%
CCC(=O)OCc1c(C(F)(F)F)nn(C)c1Oc1cccc(C(F)(F)F)c1 | -2.87%
COc1ccc(C2=Nc3ccccc3NC(=O)C2N(C(=O)c2cc3ccccc3[nH]2)c2ccccc2)cc1 (configuration not stated) | 2.65%
CCCCc1nccn1CCn1ccnc1CCCC | -1.34%
O=C(CS(=O)(=O)c1cn(Cc2ccc(Cl)cc2)c2ccccc12)N1CCOCC1 | -7.71%
O=C(CSc1ccsc1[N+](=O)[O-])N1CCCCC1 | -4.54%
COc1cccc(C(NC(C)=O)c2nc(-c3ccccc3OC)cs2)c1 (configuration not stated) | -6.01%
O=C(c1ccco1)N1CCN(C(=S)Nc2cc(F)cc(F)c2)CC1 | 0.341%
C[C@H](OC(=O)n1ccnc1)[C@@H]1O[C@@]2(C)CCC[C@@H]1O2 | -0.3%
CCOc1ccc(NC(=O)CN(C)C(=O)c2c(C)noc2C)cc1OCC | -1.71%
CC1CC(C)CN(C(=O)COC(=O)c2ccc3ncsc3c2)C1 (configuration not stated) | 0.233%
COc1cc(C(=S)N2CCOCC2)cc(OC)c1OC(=O)c1cc([N+](=O)[O-])c(C)c([N+](=O)[O-])c1 | 4.7%
CCOC(=O)C(NS(=O)(=O)c1ccc(C)cc1)(C(F)(F)F)P(=O)(OCC(C)C)OCC(C)C (configuration not stated) | -3.61%
CC(=O)c1nnn(-c2ccc(Cl)cc2C#N)c1C | -0.344%
CC(=O)NC(c1ccccc1)c1nc(-c2cccc(C(C)C)c2)cs1 (configuration not stated) | 1.91%
Cc1ccccc1-c1nc(CS(=O)(=O)CC(=O)N2CCc3ccccc3C2)c(C)o1 | -4.35%
COc1cccc(C(O)c2ncc(-c3ccc4ccccc4c3)[nH]2)c1 (configuration not stated) | -2.42%
CCN1CCN(C(=O)/C=C\C(=O)O)CC1 | -0.987%
O=C1/C(=C\c2ccc([N+](=O)[O-])cc2)CS(=O)(=O)C/C1=C/c1ccc([N+](=O)[O-])cc1 | -8.23%

SMILES | activation
COc1cc(C(=O)Nc2cc(C(F)(F)F)ccc2N2CCOCC2)ccc1O | -0.449%
CCN1C(=O)C(=O)N(CC(=O)Nc2cc(C)ccc2C)C1=O | -2.03%
O=[N+]([O-])c1ccc(CN2CC(N3CC=CC3)CS2(=O)=O)cc1 (configuration not stated) | -1.85%
O=C(NCC1CCCO1)C1CCN(C2CCN(C(=O)C3CCCCC3)CC2)CC1 (configuration not stated) | 0.237%
CC(=O)Nc1ccc(CNc2nc(NCCN(C)C)nc3cc(-c4ccccc4)sc23)cc1 | -1.9%
CC(C)C1C(=O)N(Cc2cn(CCC3OCCO3)nn2)CCS(=O)(=O)N1Cc1ccc(-c2ccccc2C(F)(F)F)cc1 (configuration not stated) | -3.03%
O=C1CSC(=O)N1CCOCCN1C(=O)CSC1=O | -0.569%
CCCCCN(C(=O)NC(=O)Nc1cccc(C)c1C)S(C)(=O)=O | -5.29%
O=C(Cn1nc([N+](=O)[O-])nc1Br)NC1CCCCC1 | 6.2%
CCC(=NC1CC(C)(C)NC(C)(C)C1)C1=C(O)CC(C)(C)CC1=O | 0.839%
CN1C(=O)/C(=C/C=C2\SCCN2C)OC1=S | -3.31%
CCOc1ccc(CC(=O)NCCS(=O)(=O)N2CCN(c3ccccc3)CC2)cc1 | 0.195%
COC(C[C@H](O)CC(=O)COCc1ccccc1)OC | 0.157%
Nc1cc2c(cc1Br)-c1ccc(F)cc1C2=O | 0.435%
CC1(C)C(=O)C2(CCCCC2)C(=O)OC1c1cccs1 (configuration not stated) | -2.99%
O=C(O)C1CCN1C1CCCCC1 (configuration not stated) | -0.715%
C/C(=N\NC(=O)c1ccc(CSc2nc(C)cc(C)n2)cc1)C1CCCCC1 | 2.32%
CC1=CC=CN2C1=NC(=O)CC2(C)C(=O)N(CC(=O)NC1CCCC1)c1ccccc1C (configuration not stated) | 4.24%
NC(=O)C(Cc1ccccc1)NC(=O)C12CC3CC(CC(C3)C1)C2 (configuration not stated) | -2.84%

SMILES | activation
CNC(=O)c1csc(Cc2c(Cl)sc3ccc(Cl)cc23)n1 | 4.37%
COc1ccc([C@H]2C[C@@H](n3cc(COC(=O)c4ccccc4)nn3)[C@H](O)CN2C(=O)c2cccs2)cc1 | -3.3%
CN(CC(=O)NC1CCCCC1)S(=O)(=O)c1cccc2cccnc12 | -4.91%
CC(=O)NC1(c2ccc(F)cc2)CCN(C(=O)c2c(F)cccc2F)CC1 | -4.03%
O=C(NC1CCCCC1)C1CC(=O)N(CCc2ccccc2)C1 (configuration not stated) | -0.239%
O=C(CN1CCOCC1)Nc1c2c(nc3c1CCC3)CCC2 | -3.04%
OCCN1CCN(CCO)C1=S | -3.52%
CCCCN1C(=O)C(=O)N(CC(=O)Nc2cccc(C(C)=O)c2)C1=O | -3.6%
CCCCC(=O)N(C)c1c(CC)nc2c(OCc3ccc(S(C)(=O)=O)cc3)cccn12 | -2.46%
CN1OC[C@@H]2CN(C(=O)c3cccnc3)[C@H](c3ccc(N4CCCCC4)cc3)C[C@@H]21 | -5.55%
CC(C)Oc1ccc(CN2CCC2(C)C(=O)NCc2ccc(C(F)(F)F)cc2)cc1 (configuration not stated) | -5.75%
CCCN(CCC)c1c([N+](=O)[O-])c(=O)oc2ccccc12 | -4.9%
OC[C@@H]1CN(Cc2cccs2)C[C@H](n2cnc3c(Nc4ccccc4)ncnc32)O1 | -3.6%
COc1ccc(C(=O)O/N=C(\N)c2ccccn2)cc1[N+](=O)[O-] | 42.1% (active)
O=S(=O)(Cc1nnnn1-c1ccccc1)c1ccccc1 | 0.629%
COc1ccc(CCn2c(NCCCN3CCOCC3)nc3c2c(=O)[nH]c(=O)n3C)cc1 | 0.498%
Cc1cc(C)n2nc(C(=O)N3CCN(Cc4ccc5c(c4)OCO5)CC3)nc2n1 | 10.2%
O=C(O)CCCC(=O)Nc1ccc(Oc2cccc(C(F)(F)F)c2)nc1 | -2.77%
O=C(Nc1ccccc1N1CCOCC1)c1ccc(OCc2cscn2)cc1 | 9.98%
